Test results from PubChem BioAssay (EPA / NIEHS).
Several values for one entry are separate records, joined by “and”; a condition that tells them apart may be missing. Equal values may be shown once. The source holds several records for some structures; these can differ, active in one and inactive in another. Activity calls are given as the source filed them. The calls were made as follows: active = hit-call score of the fitted dose curve at least 0.9, where 1 is the maximum; inactive = score below 0.9.

How the values were obtained:
Settings in all cases: mRNA level, 48 h; actives raise or lower the signal
[1] = read-out: ABC Transporter (ABCB11), ABCB11 (gene 8647); experiment: LTEA_HepaRG_ABCB11: Life Technologies and Expression Analysis (LTEA) Assay for ABC Transporter (ABCB11) using HepaRG (AID 2283463)
Procedure, shortened: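 ABCB11 transcript levels are read by Fluidigm TaqMan qRT-PCR after 48 h chemical treatment of human HepaRG cells. Concentrations span 100 uM downward in half-log steps with 0.5% DMSO; gain or loss is fitted against DMSO controls.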

[2] = read-out: ABC Transporter (ABCC2), ABCC2 (gene 1244); experiment: LTEA_HepaRG_ABCC2: Life Technologies and Expression Analysis (LTEA) Assay for ABC Transporter (ABCC2) using HepaRG (AID 2283464)
Procedure, shortened: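 HepaRG cells were plated 48 h, switched to serum-free induction medium, then exposed in duplicate for 48 h to 8 concentrations (top 100 uM, half-log steps, 0.5% DMSO). ABCC2 mRNA was measured by qRT-PCR normalized to ACTB/GAPDH/POLR2A; bidirectional fitting versus DMSO.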

[3] = read-out: Broad substrate specificity ATP-binding cassette transporter ABCG2 (Homo sapiens) (UniProt Q9UNQ0); experiment: LTEA_HepaRG_ABCG2: Life Technologies and Expression Analysis (LTEA) Assay for ABC Transporter (ABCG2) using HepaRG (AID 2283465)
Procedure, shortened: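 Read-out is ABCG2 mRNA induction or loss quantified by qRT-PCR after 48 h chemical treatment of human HepaRG cells, normalized to three housekeeping genes. Concentrations reached 100 uM top in half-log steps; fitting was bidirectional against 0.5% DMSO.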

[4] = read-out: ATP-citrate lyase (ACLY), ACLY (gene 47); experiment: LTEA_HepaRG_ACLY: Life Technologies and Expression Analysis (LTEA) Assay for ATP-citrate lyase (ACLY) using HepaRG (AID 2283466)
Procedure, shortened: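 HepaRG, 48 h exposure, 8-pt half-log dilutions (top 100 uM), 0.5% DMSO. Readout: ACLY mRNA, TaqMan qRT-PCR, housekeeping-normalized (ACTB/GAPDH/POLR2A). Bidirectional curve fit vs DMSO.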

[5] = read-out: Peroxisomal acyl-coenzyme A oxidase 1 (ACOX1) gene, ACOX1 (gene 51); experiment: LTEA_HepaRG_ACOX1: Life Technologies and Expression Analysis (LTEA) Assay for Peroxisomal acyl-coenzyme A oxidase 1 (ACOX1) gene using HepaRG (AID 2283467)
Procedure, shortened: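 Measured by qRT-PCR against three housekeeping genes: ACOX1 transcript change in human HepaRG cells after 48 h dosing. Concentrations ran up to 100 uM in half-log steps. Curves were fitted bidirectionally relative to 0.5% DMSO.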

[6] = read-out: Alkaline Phosphatase, Placental (ALPP) gene, ALPP (gene 250); experiment: LTEA_HepaRG_ALPP: Life Technologies and Expression Analysis (LTEA) Assay for Alkaline Phosphatase, Placental (ALPP) gene using HepaRG (AID 2283468)
Procedure, shortened: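 Differentiated human HepaRG cells were plated and cultured 48 h, then exposed in duplicate for 48 h in serum-free induction medium to eight half-log concentrations from 100 uM in 0.5% DMSO. ALPP mRNA was measured by TaqMan qRT-PCR, normalized to ACTB, GAPDH, POLR2A.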

[7] = read-out: Bcl-2 (BAD) gene, BAD (gene 572); experiment: LTEA_HepaRG_BAD: Life Technologies and Expression Analysis (LTEA) Assay for Bcl-2 (BAD) gene using HepaRG (AID 2283469)
Procedure, shortened: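 BAD transcript change, measured by qRT-PCR against three housekeeping genes and fitted in both directions relative to 0.5% DMSO, after 48 h chemical treatment of human HepaRG liver cells at concentrations up to 100 uM.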

[8] = read-out: Bcl-2 (BAX) gene, BAX (gene 581); experiment: LTEA_HepaRG_BAX: Life Technologies and Expression Analysis (LTEA) Assay for Bcl-2 (BAX) gene using HepaRG (AID 2283470)
Procedure, shortened: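 Differentiated HepaRG cells exposed 48 h in serum-free induction medium, eight half-log concentrations from 100 uM, in duplicate, 0.5% DMSO vehicle. BAX mRNA by TaqMan qRT-PCR, normalised to ACTB, GAPDH and POLR2A.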

[9] = read-out: adenosine kinase (ADK) gene, ADK (gene 132); experiment: LTEA_HepaRG_ADK: Life Technologies and Expression Analysis (LTEA) Assay for adenosine kinase (ADK) gene using HepaRG (AID 2283471)
Procedure, shortened: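 Following 48 h exposure of HepaRG cells in 0.5% DMSO (top concentration 100 uM, duplicate wells), ADK mRNA induction or suppression was measured by qRT-PCR, normalised to ACTB/GAPDH/POLR2A, and fitted bidirectionally relative to vehicle.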

[10] = read-out: Alpha-fetoprotein (AFP) gene, AFP (gene 174); experiment: LTEA_HepaRG_AFP: Life Technologies and Expression Analysis (LTEA) Assay for Alpha-fetoprotein (AFP) gene using HepaRG (AID 2283472)
Procedure, shortened: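 Differentiated human HepaRG cells exposed 48 h in serum-free induction medium, 8-point half-log series from 100 uM in 0.5% DMSO, duplicate. AFP mRNA by qRT-PCR, normalized to ACTB, GAPDH, POLR2A; bidirectional fit vs DMSO.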

[11] = read-out: BCL2L11 (gene 10018); experiment: LTEA_HepaRG_BCL2L11: Life Technologies and Expression Analysis (LTEA) Assay for Bcl-2 (BCL2L11) gene using HepaRG (AID 2283473)
Procedure, shortened: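 Differentiated human HepaRG cells in serum-free induction medium were exposed in duplicate for 48 h to eight concentrations (top 100 uM, half-log steps, 0.5% DMSO). BCL2L11 mRNA was quantified by TaqMan qRT-PCR, normalized to ACTB/GAPDH/POLR2A, bidirectional fit versus DMSO.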

[12] = read-out: Apolipoprotein A-V (APOA5) gene, APOA5 (gene 116519); experiment: LTEA_HepaRG_APOA5: Life Technologies and Expression Analysis (LTEA) Assay for Apolipoprotein A-V (APOA5) gene using HepaRG (AID 2283474)
Procedure, shortened: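 Differentiated human HepaRG cells were exposed in duplicate for 48 h to eight half-log concentrations from 100 uM in 0.5% DMSO. APOA5 mRNA was quantified by TaqMan qRT-PCR, normalized to ACTB, GAPDH and POLR2A, and fitted bidirectionally against DMSO.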

[13] = read-out: Apoptosis regulator Bcl-2 (Homo sapiens) (UniProt P10415); experiment: LTEA_HepaRG_BCL2: Life Technologies and Expression Analysis (LTEA) Assay for Bcl-2 gene using HepaRG (AID 2283475)
Procedure, shortened: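 Differentiated human HepaRG cells in serum-free induction medium exposed 48 h, in duplicate, to 8-point half-log series from 100 uM in 0.5% DMSO. BCL2 mRNA by qRT-PCR (TaqMan/Fluidigm), normalized to ACTB, GAPDH, POLR2A; bidirectional fit against DMSO.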

[14] = read-out: Caspase-3 (Homo sapiens) (UniProt P42574); experiment: LTEA_HepaRG_CASP3: Life Technologies and Expression Analysis (LTEA) Assay for cysteine-aspartic acid protease (CASP3) using HepaRG (AID 2283477)
Procedure, shortened: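 Differentiated human HepaRG cells in serum-free induction medium were exposed 48 h to 8-point half-log concentrations from 100 uM (0.5% DMSO vehicle). CASP3 mRNA was measured by qRT-PCR, normalised to ACTB, GAPDH and POLR2A, with bidirectional fitting against DMSO.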

[15] = read-out: Cytochrome P450 (CYP24A1), CYP24A1 (gene 1591); experiment: LTEA_HepaRG_CYP24A1: Life Technologies and Expression Analysis (LTEA) Assay for Cytochrome P450 (CYP24A1) using HepaRG (AID 2283478)
Procedure, shortened: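 Differentiated HepaRG cells, pre-cultured 48 h, were exposed in duplicate for 48 h in serum-free induction medium to 8 half-log concentrations (top 100 uM, 0.5% DMSO). CYP24A1 mRNA was quantified by TaqMan qRT-PCR, normalized to ACTB/GAPDH/POLR2A, fitted bidirectionally versus DMSO.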

[16] = read-out: Cytochrome P450 (CYP1A2), CYP1A2 (gene 1544); experiment: LTEA_HepaRG_CYP1A2: Life Technologies and Expression Analysis (LTEA) Assay for Cytochrome P450 (CYP1A2) using HepaRG (AID 2283479)
Procedure, shortened: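 Differentiated human HepaRG cells in serum-free induction medium were exposed in duplicate for 48 h to 8-point half-log concentrations up to 100 uM in 0.5% DMSO. CYP1A2 mRNA measured by qRT-PCR, normalized to ACTB, GAPDH, POLR2A; bidirectional fit vs DMSO.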

[17] = read-out: cysteine-aspartic acid protease (CASP8), CASP8 (gene 841); experiment: LTEA_HepaRG_CASP8: Life Technologies and Expression Analysis (LTEA) Assay for cysteine-aspartic acid protease (CASP8) using HepaRG (AID 2283480)
Procedure, shortened: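 HepaRG, 48 h exposure, duplicate wells; 8 conc, half-log from 100 uM, 0.5% DMSO. Serum-free induction medium. CASP8 mRNA by TaqMan qRT-PCR, norm. ACTB/GAPDH/POLR2A; gain/loss fitted vs DMSO.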

[18] = read-out: Cytochrome P450 (CYP2B6), CYP2B6 (gene 1555); experiment: LTEA_HepaRG_CYP2B6: Life Technologies and Expression Analysis (LTEA) Assay for Cytochrome P450 (CYP2B6) using HepaRG (AID 2283481)
Procedure, shortened: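 Differentiated HepaRG cells, serum-free induction medium, exposed 48 h in duplicate to 8-point half-log concentrations from 100 uM in 0.5% DMSO. CYP2B6 mRNA by qRT-PCR, normalized to ACTB, GAPDH, POLR2A; bidirectional fit versus DMSO.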

[19] = read-out: Cytochrome P450 2C19 (Homo sapiens) (UniProt P33261); experiment: LTEA_HepaRG_CYP2C19: Life Technologies and Expression Analysis (LTEA) Assay for CYP2C19 using HepaRG (AID 2283482)
Procedure, shortened: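 Differentiated human HepaRG cells were exposed for 48 h in serum-free induction medium to 8 concentrations (top 100 uM, half-log steps, 0.5% DMSO). CYP2C19 mRNA was measured by qRT-PCR, normalized to ACTB/GAPDH/POLR2A, and fitted bidirectionally against DMSO.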

[20] = read-out: Bcl-2 (BID) gene, BID (gene 637); experiment: LTEA_HepaRG_BID: Life Technologies and Expression Analysis (LTEA) Assay for Bcl-2 (BID) gene using HepaRG (AID 2283476)
Procedure, shortened: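 Gene expression by qRT-PCR in HepaRG cells after 48 h exposure, duplicate wells, eight half-log concentrations topping at 100 uM in 0.5% DMSO. Normalized to ACTB, GAPDH, POLR2A; bidirectional fitting relative to DMSO.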

Measured: AC50

Chain of Apoptosis regulator Bcl-2 (Homo sapiens) (P10415 whole entry, looked up): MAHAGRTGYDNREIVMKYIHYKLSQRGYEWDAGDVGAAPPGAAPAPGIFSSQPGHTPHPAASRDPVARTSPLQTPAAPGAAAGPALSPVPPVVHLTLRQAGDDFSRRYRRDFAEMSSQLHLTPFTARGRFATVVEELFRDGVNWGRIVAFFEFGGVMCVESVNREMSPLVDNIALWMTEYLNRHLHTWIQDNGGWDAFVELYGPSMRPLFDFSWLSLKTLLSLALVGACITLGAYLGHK
Chain of Broad substrate specificity ATP-binding cassette transporter ABCG2 (Homo sapiens) (Q9UNQ0 whole entry, looked up): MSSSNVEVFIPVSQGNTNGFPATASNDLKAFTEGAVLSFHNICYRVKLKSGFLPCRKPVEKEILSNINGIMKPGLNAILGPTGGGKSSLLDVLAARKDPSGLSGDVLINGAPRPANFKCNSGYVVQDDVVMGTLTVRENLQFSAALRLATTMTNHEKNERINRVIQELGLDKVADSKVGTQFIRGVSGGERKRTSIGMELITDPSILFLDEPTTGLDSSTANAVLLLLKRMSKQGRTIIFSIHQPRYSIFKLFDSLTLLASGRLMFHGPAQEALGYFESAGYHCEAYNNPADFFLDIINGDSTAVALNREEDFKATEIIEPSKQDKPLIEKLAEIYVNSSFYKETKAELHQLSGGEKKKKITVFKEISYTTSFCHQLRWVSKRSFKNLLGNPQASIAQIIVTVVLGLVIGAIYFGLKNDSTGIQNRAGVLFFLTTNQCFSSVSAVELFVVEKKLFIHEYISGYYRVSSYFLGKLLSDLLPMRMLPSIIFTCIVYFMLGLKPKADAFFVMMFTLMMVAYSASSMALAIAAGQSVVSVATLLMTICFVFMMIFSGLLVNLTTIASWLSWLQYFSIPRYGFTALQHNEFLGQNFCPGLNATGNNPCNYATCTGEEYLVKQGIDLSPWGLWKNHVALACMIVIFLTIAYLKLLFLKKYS
Chain of Cytochrome P450 2C19 (Homo sapiens) (P33261 whole entry, looked up): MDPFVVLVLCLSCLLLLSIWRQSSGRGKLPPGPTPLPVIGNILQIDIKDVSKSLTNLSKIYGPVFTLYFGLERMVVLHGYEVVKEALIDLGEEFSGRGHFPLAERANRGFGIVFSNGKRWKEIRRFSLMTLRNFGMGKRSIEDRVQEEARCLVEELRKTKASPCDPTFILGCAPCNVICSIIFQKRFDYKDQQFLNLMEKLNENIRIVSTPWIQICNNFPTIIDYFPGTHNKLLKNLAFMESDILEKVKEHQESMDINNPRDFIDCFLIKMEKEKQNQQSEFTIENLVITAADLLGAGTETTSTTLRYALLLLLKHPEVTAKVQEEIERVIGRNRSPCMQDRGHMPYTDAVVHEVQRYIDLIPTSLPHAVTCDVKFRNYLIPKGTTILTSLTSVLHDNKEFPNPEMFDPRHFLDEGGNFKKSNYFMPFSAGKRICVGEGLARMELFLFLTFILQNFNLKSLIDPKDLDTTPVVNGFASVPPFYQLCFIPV
Chain of Caspase-3 (Homo sapiens) (P42574 whole entry, looked up): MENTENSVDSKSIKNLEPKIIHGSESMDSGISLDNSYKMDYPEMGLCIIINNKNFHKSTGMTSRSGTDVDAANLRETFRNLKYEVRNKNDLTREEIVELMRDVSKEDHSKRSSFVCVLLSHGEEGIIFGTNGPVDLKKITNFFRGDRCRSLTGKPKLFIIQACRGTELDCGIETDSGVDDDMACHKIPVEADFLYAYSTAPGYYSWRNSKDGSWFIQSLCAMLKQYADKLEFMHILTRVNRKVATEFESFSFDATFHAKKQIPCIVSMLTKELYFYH

CNC(=O)CSP(=S)(OC)OC
active: [16] 16.2 µM | [18] 23.1 µM
not listed: [20]
inactive: all other assays above

COc1nn(CSP(=S)(OC)OC)c(=O)s1
active: [16] 12.1 µM | [18] 4.94 µM | [19] 10.6 µM
not listed: [2]
inactive: all other assays above

CCC(C)(C)C(=O)OC1=C(c2ccc(Cl)cc2Cl)C(=O)OC12CCCCC2
active: [1] 20.7 µM | [12] 50 µM | [16] 50 µM
not listed: [2]
inactive: all other assays above

Cc1[nH]c(=O)n(C(C)(C)C)c(=O)c1Cl
active: [16] 36.2 µM | [18] 15.6 µM | [19] 31.1 µM
not listed: [2] | [20]
inactive: all other assays above

O=C(O)COc1ccc(Cl)cc1Cl
active: [1] 31.2 µM | [16] 50 µM | [18] 20.8 µM | [19] 19.6 µM
not listed: [2] | [20]
inactive: all other assays above

O=C1c2ccccc2C(=O)N1SC(Cl)(Cl)Cl
not listed: [20]
inactive: all other assays above

CNC(=O)Oc1cccc(N=CN(C)C)c1
not listed: [2] | [20]
inactive: all other assays above

O=C(O)CCCOc1ccc(Cl)cc1Cl
active: [3] 11.6 µM | [4] 50.8 µM | [5] 20.5 µM | [9] 50.8 µM | [16] 73.8 µM | [18] 15.2 µM | [19] 14 µM
not listed: [2] | [20]
inactive: all other assays above

CCCN(CCOc1c(Cl)cc(Cl)cc1Cl)C(=O)n1ccnc1
inactive: [7] | [9] | [14] | [15] | [17]
active: [1] 25.5 µM | [2] 84.8 µM | [3] 10.8 µM | [4] 12.5 µM | [5] 50 µM | [6] 35.6 µM | [8] 50 µM | [10] 22.5 µM | [11] 12.7 µM | [12] 39 µM | [13] 28.9 µM | [16] 3.86 µM | [18] 31 µM | [19] 36.8 µM

CC(C)OC(=O)Nc1cccc(Cl)c1
active: [18] 50 µM
not listed: [20]
inactive: all other assays above

Oc1cc(Cl)ccc1Oc1ccc(Cl)cc1Cl
active: [1] 73.3 µM and 75.5 µM | [10] 51 µM | [11] 51 µM | [12] 51 µM and 81.5 µM | [18] 17 µM and 51 µM | [19] 83.2 µM
inactive: [1] | [3] | [4] | [5] | [6] | [7] | [8] | [9] | [10] | [11] | [12] | [13] | [14] | [15] | [16] | [17] | [18] | [19]
